Laboratory results as given in PubChem BioAssay (NCI).
The panel holds about 83,000 compounds, 20% with a hit somewhere; the sample as a whole holds those more often.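 Note: values are percent growth. 100 is the growth of untreated cells, values between 100 and 0 indicate rising inhibition; between -100 and 0 indicates cell death.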 The source made the active and inactive calls. The calls were made as follows: active = growth percent below 10; inactive = the rest.

Key:
Test in all cases: NCI-60 one-dose screen, 48 h (100 = growth as untreated, 0 = no growth, -100 = all killed)
DU-145 prostate = settings: 10 µM unless noted
K-562 leukemia = settings: 10 µM unless noted
MALME-3M melanoma = settings: 10 µM unless noted
MDA-MB-231 breast = settings: 10 µM unless noted
RXF 393 renal = settings: 10 µM unless noted
SF-268 CNS = settings: 10 µM unless noted
SF-295 CNS = settings: 10 µM unless noted
SF-539 CNS = settings: 10 µM unless noted
UACC-257 melanoma = settings: 10 µM
M14 melanoma = settings: 10 µM unless noted

Measured: growth

COc1cc(NC(=O)CSc2nc3ccc(C)cc3c(=O)n2-c2ccccc2)cc(OC)c1OC
inactive: DU-145 prostate 110% | K-562 leukemia 87.1% | MALME-3M melanoma 90.5% | MDA-MB-231 breast 77.3% | RXF 393 renal 86.2% | SF-268 CNS 86.2% | SF-295 CNS 92.2% | SF-539 CNS 93.6% | UACC-257 melanoma 83% | M14 melanoma 79.9%

COc1cc(NC(=O)CCl)ccc(=O)c1
inactive: DU-145 prostate 83.5% | K-562 leukemia 75.2% | MALME-3M melanoma 87.7% | MDA-MB-231 breast 58.6% | RXF 393 renal 84.7% | SF-268 CNS 77.6% | SF-295 CNS 80.9% | SF-539 CNS 83.5% | UACC-257 melanoma 66% | M14 melanoma 78.6%

O=S(=O)(NCCCNc1cc(-c2cn(-c3ccccc3)nc2-c2cccc(O)c2)ccn1)c1ccc(Cl)cc1
active: K-562 leukemia -8.45% | MALME-3M melanoma -19.3% | MDA-MB-231 breast -17.3% | SF-295 CNS -47.9% | M14 melanoma 8.6%
inactive: DU-145 prostate 39.9% | RXF 393 renal 14.9% | SF-268 CNS 30.6% | SF-539 CNS 21.6%

COc1ccc(C(=O)c2cc(OC)c(OC)c(OC)c2)cc1/C=C/C(=O)c1ccc(OC)c(OC)c1
inactive: K-562 leukemia 12.3% | MALME-3M melanoma 56.6% | MDA-MB-231 breast 26.1% | RXF 393 renal 29.3% | SF-268 CNS 17% | UACC-257 melanoma 49.1% | M14 melanoma 36.2%
active: DU-145 prostate -4.98% | SF-295 CNS -46.2% | SF-539 CNS -23.5%

COc1ncc(-c2ccc3ncnc(Nc4cccc(Cl)c4)c3c2)cc1NS(=O)(=O)C1CC1
active: RXF 393 renal 1.04%
inactive: DU-145 prostate 26% | K-562 leukemia 60.5% | MALME-3M melanoma 15.9% | MDA-MB-231 breast 37.9% | SF-268 CNS 43% | SF-295 CNS 34.2% | SF-539 CNS 27% | M14 melanoma 56.6%

CC/C=C\C/C=C\C[C@H](O)C/C=C1/C(=O)C=C[C@H]1C/C=C\CCC(=O)OC
inactive: DU-145 prostate 46% [8.25 µM] | MALME-3M melanoma 41.6% [8.25 µM] | MDA-MB-231 breast 21% [8.25 µM] | RXF 393 renal 21.3% [8.25 µM] | SF-268 CNS 20.6% [8.25 µM] | SF-295 CNS 82.4% [8.25 µM] | SF-539 CNS 17% [8.25 µM] | M14 melanoma 12.7% [8.25 µM]
active: K-562 leukemia 5.45% [8.25 µM]

Cc1ccc2c(c1)C(C)Cc1c(N(C)C)ncnc1N2C (centres undefined)
inactive: DU-145 prostate 68.7% | K-562 leukemia 12.8% | MALME-3M melanoma 53.2% | MDA-MB-231 breast 56.3% | RXF 393 renal 40.1% | SF-268 CNS 47.3% | SF-539 CNS 28.3% | M14 melanoma 24.7%
active: SF-295 CNS 6.52%

CCOP(=O)(CCN1CCN(CCCCCOc2cc3c(cc2OC)C(=O)N2CCC[C@H]2C=N3)CC1)OCC
inactive: DU-145 prostate 91.5% | K-562 leukemia 35.7% | MALME-3M melanoma 119% | MDA-MB-231 breast 74.3% | RXF 393 renal 46% | SF-268 CNS 57% | SF-295 CNS 97.3% | SF-539 CNS 53.5% | M14 melanoma 91.8%

CSc1ccccc1C#C/C=C\C#Cc1ccccc1N1CCCC1=O
inactive: DU-145 prostate 85.7% | K-562 leukemia 14.7% | MALME-3M melanoma 50% | MDA-MB-231 breast 51% | RXF 393 renal 52.9% | SF-268 CNS 56.6% | SF-295 CNS 65.3% | SF-539 CNS 55.1% | M14 melanoma 64.5%

OC1CC2c3ccccc3C1c1ccccc12 (centres undefined)
inactive: DU-145 prostate 117% | K-562 leukemia 111% | MALME-3M melanoma 110% | MDA-MB-231 breast 110% | RXF 393 renal 111% | SF-268 CNS 105% | SF-295 CNS 107% | SF-539 CNS 108% | M14 melanoma 98.4%

COc1ccc2c(c1)C(C)Cc1c(N(C)C)ncnc1N2C (centres undefined)
active: SF-295 CNS 9.16% | SF-539 CNS 6.17%
inactive: DU-145 prostate 53.5% | K-562 leukemia 15.1% | MALME-3M melanoma 56.4% | MDA-MB-231 breast 54.3% | RXF 393 renal 49% | SF-268 CNS 46.1% | M14 melanoma 25.5%

CCN(CC)CCC(=O)c1cccc2ccccc12
inactive: DU-145 prostate 108% | K-562 leukemia 89.6% | MALME-3M melanoma 98.6% | MDA-MB-231 breast 94.8% | RXF 393 renal 102% | SF-268 CNS 109% | SF-295 CNS 101% | SF-539 CNS 92.4% | M14 melanoma 111%

Cc1cc2c(C(C)C)c(O)c(O)c(C=NCCCCC(=O)O)c2c(O)c1-c1c(C)cc2c(C(C)C)c(O)c(O)c(C=NCCCCC(=O)O)c2c1O
inactive: DU-145 prostate 63.8% | K-562 leukemia 26.4% | MALME-3M melanoma 78.8% | MDA-MB-231 breast 40% | RXF 393 renal 57% | SF-268 CNS 44.2% | SF-295 CNS 27.3% | SF-539 CNS 42.2% | M14 melanoma 66.9%

CS(=O)(=O)N(c1cc(-c2ccc3ncnc(Nc4cccc(Cl)c4)c3c2)cnc1Cl)S(C)(=O)=O
inactive: DU-145 prostate 21.6% | K-562 leukemia 26.5% | SF-268 CNS 24% | M14 melanoma 21.8%
active: MALME-3M melanoma -24.7% | MDA-MB-231 breast 7.55% | RXF 393 renal -20.1% | SF-295 CNS -4.24% | SF-539 CNS -8.58%
